Data published in ChEMBL document CHEMBL3988442, “University of Dundee, Small-Polar-MMV Screening Library” (2021).
For some of these results: Potency and affinity values are given separately.

Experiments:
Parameters in all cases: scale not given: direction of the effect not stated beside the values
[1] = molecular target: Protein translocase subunit SecA (Escherichia coli (strain K12)) (UniProt P10408); test: Assay to Identify E. coli SecA ATPase Inhibitors; type: functional; details: 30 µM
[2] = molecular target: T1, Ubiquitin-activating enzyme e1, putative (Leishmania donovani (strain BPK282A1)) (UniProt E9BSI1); test: Leishmania donovani Ubiquitin Activating Enzyme (LdE1); type: functional; details: 30 µM
T1 sequence (whole entry): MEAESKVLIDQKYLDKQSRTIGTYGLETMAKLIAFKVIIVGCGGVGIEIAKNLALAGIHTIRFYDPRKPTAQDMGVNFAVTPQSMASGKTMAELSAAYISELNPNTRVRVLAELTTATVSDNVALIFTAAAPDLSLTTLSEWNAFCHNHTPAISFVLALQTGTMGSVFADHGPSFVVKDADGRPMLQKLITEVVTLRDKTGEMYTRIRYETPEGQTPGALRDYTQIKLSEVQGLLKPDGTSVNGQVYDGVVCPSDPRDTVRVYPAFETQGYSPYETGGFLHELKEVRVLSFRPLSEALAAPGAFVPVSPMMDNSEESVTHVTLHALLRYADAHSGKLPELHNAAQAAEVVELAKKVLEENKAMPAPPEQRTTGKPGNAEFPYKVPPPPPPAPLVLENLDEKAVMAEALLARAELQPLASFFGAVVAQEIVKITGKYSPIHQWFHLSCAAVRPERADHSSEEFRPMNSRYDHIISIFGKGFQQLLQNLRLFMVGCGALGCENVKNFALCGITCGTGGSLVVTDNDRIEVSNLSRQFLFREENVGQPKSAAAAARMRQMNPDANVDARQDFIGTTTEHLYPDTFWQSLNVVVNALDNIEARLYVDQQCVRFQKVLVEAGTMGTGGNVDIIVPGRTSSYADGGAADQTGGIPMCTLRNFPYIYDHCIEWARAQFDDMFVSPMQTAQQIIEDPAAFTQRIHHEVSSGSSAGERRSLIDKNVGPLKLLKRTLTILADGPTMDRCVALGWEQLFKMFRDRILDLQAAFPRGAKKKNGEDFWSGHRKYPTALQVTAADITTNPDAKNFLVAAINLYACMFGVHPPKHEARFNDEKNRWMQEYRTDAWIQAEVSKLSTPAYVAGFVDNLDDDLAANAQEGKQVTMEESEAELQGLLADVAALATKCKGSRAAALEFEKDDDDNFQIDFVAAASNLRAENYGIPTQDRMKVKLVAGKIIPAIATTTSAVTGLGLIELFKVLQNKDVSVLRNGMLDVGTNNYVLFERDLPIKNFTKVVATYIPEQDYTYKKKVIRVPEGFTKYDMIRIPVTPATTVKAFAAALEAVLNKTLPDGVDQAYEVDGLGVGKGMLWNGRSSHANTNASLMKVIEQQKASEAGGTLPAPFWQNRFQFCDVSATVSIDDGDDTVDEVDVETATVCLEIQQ

[3] = molecular target: AMP-activated protein kinase, AMPK (Homo sapiens) (UniProt P54646+O43741+P54619+Q9UGJ0+Q9Y478+Q13131+Q9UGI9); test: AMP-dependent Kinase enzyme assay. An in vitro enzyme assay that detects ADP turnover that is directly proportional to AMPK activity. This uses naive AMPK that is activated during the assay with MK-8722; type: functional; details: 30 µM
[4] = molecular target: Sialic acid-binding Ig-like lectin 9 (Homo sapiens) (UniProt Q9Y336); test: Hs-Siglec9 ALPHAscreen SOP 20170721; details: 10 µM
Sialic acid-binding Ig-like lectin 9 (Homo sapiens), sequence (Q9Y336 whole entry): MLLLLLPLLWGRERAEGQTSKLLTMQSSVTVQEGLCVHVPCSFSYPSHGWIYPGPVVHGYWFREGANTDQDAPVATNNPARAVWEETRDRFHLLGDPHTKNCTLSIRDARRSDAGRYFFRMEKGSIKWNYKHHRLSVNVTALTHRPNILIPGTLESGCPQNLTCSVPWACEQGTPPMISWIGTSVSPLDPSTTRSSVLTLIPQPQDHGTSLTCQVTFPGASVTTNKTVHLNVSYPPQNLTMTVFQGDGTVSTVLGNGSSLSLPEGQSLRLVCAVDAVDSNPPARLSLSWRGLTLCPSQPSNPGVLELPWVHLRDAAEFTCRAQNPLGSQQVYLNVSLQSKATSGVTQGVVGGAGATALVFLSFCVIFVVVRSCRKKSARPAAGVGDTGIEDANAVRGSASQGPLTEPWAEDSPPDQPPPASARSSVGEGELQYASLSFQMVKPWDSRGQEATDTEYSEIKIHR

Trypanosoma cruzi = test: Trypanosoma cruzi phosphomannomutase and mannose-1-phosphate guanylyltransferase assay; type: functional; details: 10 µM
[5] = molecular target: T2, Arginase-2, mitochondrial (Homo sapiens) (UniProt P78540); test: in vitro enzyme assay to detect the production of urea directly proportional to the activity of Arginase II; type: functional; details: 33.3 µM; further: in the data most compounds retested in dose-response had high values
T2 sequence (whole entry): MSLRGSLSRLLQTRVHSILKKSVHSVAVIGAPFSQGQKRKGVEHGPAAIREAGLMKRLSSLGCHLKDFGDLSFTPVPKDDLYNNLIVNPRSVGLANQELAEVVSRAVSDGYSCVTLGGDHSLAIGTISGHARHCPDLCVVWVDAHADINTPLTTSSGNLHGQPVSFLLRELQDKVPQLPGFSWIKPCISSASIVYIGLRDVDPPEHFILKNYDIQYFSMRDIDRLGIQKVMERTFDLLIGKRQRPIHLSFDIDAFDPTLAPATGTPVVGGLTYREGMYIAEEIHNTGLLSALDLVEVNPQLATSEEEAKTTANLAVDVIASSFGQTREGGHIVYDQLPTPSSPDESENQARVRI

[6] = molecular target: T3, Proteasome subunit beta (Trypanosoma cruzi) (UniProt O96673); test: Trypanosoma cruzi proteasome chymotrypsin-like activity (TcProtChymo) assay.; further: in the data most compounds retested in dose-response had high values; type: functional; details: 9.37 µM
T3 sequence (whole entry): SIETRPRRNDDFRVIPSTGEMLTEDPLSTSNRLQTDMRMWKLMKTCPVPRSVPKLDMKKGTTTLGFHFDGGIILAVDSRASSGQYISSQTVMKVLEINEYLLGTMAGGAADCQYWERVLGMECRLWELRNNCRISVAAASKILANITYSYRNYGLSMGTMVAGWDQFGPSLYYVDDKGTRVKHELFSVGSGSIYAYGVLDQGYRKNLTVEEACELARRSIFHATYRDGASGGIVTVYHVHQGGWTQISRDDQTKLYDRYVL

Homo sapiens = species on record: Homo sapiens; test: To identify inhibition of the IFN signalling (Jak-Stat) pathway via expression of an eGFP reporter gene under the control of an IFN-stimulated response element (ISRE) containing MxA promoter.; type: functional; details: 30 µM
[7] = molecular target: T4, Tyrosyl-tRNA synthetase, putative (Trypanosoma cruzi (strain CL Brener)) (UniProt Q4DSP6); test: Trypanosoma cruzi tyrosyl tRNA synthetase (TcYRS) _High Tyrosine SOP; type: functional; details: 30 µM; further: in the data most compounds retested in dose-response had high values
T4 sequence (whole entry): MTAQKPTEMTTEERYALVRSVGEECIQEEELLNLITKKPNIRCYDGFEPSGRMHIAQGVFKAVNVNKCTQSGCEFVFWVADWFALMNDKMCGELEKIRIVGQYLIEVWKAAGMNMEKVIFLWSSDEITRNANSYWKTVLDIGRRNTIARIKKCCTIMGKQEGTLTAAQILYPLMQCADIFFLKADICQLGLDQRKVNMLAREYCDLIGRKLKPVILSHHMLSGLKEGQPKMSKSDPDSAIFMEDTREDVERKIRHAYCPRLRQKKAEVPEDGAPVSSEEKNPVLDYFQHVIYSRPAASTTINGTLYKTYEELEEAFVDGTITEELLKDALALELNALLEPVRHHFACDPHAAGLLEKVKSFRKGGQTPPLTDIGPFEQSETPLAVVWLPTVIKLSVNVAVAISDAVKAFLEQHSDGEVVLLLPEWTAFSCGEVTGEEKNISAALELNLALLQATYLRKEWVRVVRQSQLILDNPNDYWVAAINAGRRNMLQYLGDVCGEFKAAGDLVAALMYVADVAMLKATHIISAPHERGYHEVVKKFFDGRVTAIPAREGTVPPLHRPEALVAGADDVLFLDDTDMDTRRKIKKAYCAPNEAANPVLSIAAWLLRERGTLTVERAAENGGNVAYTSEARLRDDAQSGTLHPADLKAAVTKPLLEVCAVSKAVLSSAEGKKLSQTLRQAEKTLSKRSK

[8] = molecular target: T4, Tyrosyl-tRNA synthetase, putative (Trypanosoma cruzi (strain CL Brener)); test: Trypanosoma cruzi tyrosyl tRNA synthetase (TcYRS) SOP; type: functional; details: 30 µM
[9] = molecular target: Chromo domain-containing protein 1 (Saccharomyces cerevisiae (strain ATCC 204508 / S288c) (Baker's yeast)) (UniProt P32657); test: ScCHD-1 Enzyme Inhibition Assay; type: functional; details: 30 µM; further: in the data most compounds retested in dose-response had high values
Chromo domain-containing protein 1 (Saccharomyces cerevisiae (strain ATCC 204508 / S288c) (Baker's yeast)), sequence (P32657 whole entry, the tested form may be a part): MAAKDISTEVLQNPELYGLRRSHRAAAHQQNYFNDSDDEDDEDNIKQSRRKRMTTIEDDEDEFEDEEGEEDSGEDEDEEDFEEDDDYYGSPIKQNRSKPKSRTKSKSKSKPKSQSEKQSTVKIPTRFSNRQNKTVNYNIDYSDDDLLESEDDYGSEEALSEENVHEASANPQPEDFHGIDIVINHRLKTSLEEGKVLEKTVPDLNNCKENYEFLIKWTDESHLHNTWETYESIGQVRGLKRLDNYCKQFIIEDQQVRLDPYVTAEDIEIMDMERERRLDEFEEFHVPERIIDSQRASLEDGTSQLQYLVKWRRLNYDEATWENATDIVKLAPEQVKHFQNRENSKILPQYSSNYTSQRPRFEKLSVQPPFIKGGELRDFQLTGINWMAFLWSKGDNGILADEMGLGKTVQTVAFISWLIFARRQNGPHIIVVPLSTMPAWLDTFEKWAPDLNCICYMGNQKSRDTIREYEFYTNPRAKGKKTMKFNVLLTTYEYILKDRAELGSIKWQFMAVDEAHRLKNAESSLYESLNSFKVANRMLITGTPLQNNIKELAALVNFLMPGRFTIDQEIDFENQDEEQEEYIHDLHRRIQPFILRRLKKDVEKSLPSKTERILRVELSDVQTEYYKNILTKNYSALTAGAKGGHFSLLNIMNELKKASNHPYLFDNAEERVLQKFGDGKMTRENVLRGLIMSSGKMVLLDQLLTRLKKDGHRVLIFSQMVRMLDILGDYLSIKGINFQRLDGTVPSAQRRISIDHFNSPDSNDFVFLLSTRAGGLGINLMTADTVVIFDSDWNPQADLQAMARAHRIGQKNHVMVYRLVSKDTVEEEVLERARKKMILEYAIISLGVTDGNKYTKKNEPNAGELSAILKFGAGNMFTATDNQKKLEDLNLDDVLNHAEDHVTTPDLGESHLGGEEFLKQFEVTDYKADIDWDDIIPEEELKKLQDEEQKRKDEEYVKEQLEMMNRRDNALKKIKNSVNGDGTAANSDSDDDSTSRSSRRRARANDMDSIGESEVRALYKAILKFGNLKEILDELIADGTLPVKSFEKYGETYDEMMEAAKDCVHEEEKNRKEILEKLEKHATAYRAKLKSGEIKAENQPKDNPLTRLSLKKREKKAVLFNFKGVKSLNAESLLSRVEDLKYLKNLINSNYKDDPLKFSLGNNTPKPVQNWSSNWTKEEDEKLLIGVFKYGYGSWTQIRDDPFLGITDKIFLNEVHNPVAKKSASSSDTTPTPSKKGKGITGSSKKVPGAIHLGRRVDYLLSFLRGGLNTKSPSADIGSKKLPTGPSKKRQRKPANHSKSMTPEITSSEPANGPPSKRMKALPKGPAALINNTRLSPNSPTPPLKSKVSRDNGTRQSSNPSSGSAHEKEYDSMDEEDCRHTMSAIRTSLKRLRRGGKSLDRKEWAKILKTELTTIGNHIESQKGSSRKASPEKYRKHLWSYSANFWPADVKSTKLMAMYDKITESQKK

Protein translocase subunit SecA (Escherichia coli (strain K12)), sequence (P10408 whole entry): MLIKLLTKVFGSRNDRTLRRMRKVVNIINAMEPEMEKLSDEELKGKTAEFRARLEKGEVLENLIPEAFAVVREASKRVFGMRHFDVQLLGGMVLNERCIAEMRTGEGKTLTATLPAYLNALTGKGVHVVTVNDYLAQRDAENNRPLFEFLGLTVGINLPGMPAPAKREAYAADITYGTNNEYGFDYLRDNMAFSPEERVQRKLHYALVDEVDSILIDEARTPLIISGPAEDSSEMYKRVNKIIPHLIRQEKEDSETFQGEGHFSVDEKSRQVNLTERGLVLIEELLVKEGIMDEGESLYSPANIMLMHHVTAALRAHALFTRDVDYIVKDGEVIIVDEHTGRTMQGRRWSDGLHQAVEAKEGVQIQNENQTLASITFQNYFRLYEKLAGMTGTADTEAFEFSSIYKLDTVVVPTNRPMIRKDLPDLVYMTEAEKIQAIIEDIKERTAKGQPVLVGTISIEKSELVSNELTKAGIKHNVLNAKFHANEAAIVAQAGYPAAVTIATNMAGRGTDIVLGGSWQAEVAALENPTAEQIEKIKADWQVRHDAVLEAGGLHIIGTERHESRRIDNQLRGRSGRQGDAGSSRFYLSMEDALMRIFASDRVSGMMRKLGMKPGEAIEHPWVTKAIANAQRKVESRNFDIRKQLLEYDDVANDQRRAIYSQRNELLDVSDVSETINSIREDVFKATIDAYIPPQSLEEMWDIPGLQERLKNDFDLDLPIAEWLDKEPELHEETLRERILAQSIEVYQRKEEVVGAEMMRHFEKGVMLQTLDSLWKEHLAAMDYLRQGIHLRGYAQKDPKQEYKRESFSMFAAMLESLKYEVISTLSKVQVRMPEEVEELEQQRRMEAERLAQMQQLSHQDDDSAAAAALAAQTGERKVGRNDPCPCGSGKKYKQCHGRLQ

Structure (SMILES)	Percent Effect [1]	Percent Effect [2]	Percent Effect [3]	Percent Effect [4]	Percent Effect (Trypanosoma cruzi)	Percent Effect [5]	Percent Effect [6]	Percent Effect (Homo sapiens)	Percent Effect [7]	Percent Effect [8]	Percent Effect [9]
CCn1ccc(C(=O)NCCCN2CCOCC2)n1	-1.56%	5.2%	-2.13%	4.7%	-0.492%	-2.76%	22%	4.11%	7.53%	13.6%	0.597%
O=C(NCc1cccnc1)C1CC(=O)N(CC2CC2)C1 (stereo unspecified)	-5.33%	15.6%	-0.688%	-14.6%	6.37%	-1.05%	17.7%	4.16%	4.76%	21.2%	-21.7%
CCc1nc(CC(=O)N2CCn3c(nnc3C(C)C)C2)cs1	-3.31%	0%	1.23%	1.14%	3.95%	-1.92%	3.68%	-11.4%	2.45%	12.2%	-11%
Cc1cnn(CCC(=O)N2CCCN(c3cccnn3)CC2)c1	1.07%	3.8%	1.28%	0.558%	1.74%	-0.645%	13.2%	12.8%	2.08%	5.06%	-16.1%
COCCn1ccc2cc(NC(C)=O)ccc21	-8.18%	23.7%	-9.22%	7.23%	1.46%	-9.47%	16.4%	-6.07%	4.25%	10.4%	-9.21%
Cc1nonc1C(=O)N1CCCC(c2ncncc2-c2ccncc2)C1 (stereo unspecified)	-5.71%	8%	11.1%	2.77%	-0.591%	0.699%	3.08%	-1.27%	5.32%	8.97%	-4.88%
O=C(Nc1cnn(CCN2CCOCC2)c1)c1ccccn1	-3.13%	10.5%	3.43%	9.01%	3.38%	0%	5.85%	-7.34%	5.39%	12.2%	0.887%
CCOc1cccc2c1OCC(C(=O)NS(=O)(=O)c1ccc(Cl)cc1)=C2	-8.58%	-2.7%	102%	7.55%	-5%	-5.61%	-2.52%	18.9%	-23.1%	-33.3%	-6.64%
Cc1nc(C)n(CC2CCCN(CCc3ccncc3)C2)n1 (stereo unspecified)	-3.33%	16.4%	0.226%	18.2%	2.35%	1.36%	15.6%	-0.0927%	7.53%	17.5%	-9.61%
Cc1nn(C)c(N(C)C)c1CNC1CCOc2c(F)cccc21 (stereo unspecified)	-6.1%	5.26%	-2.48%	4.77%	-6.01%	0.766%	8.02%	9.98%	6.37%	4.88%	2.09%
CCN1CC2(CC1=O)CN(Cc1ccco1)CCN(C(=O)N(C)C)C2 (stereo unspecified)	-0.643%	2.74%	1.96%	9.02%	-1.39%	4.39%	6.59%	-2.04%	5.21%	11.1%	0.322%
